The entries come from a sample that favours hits as a whole.
RmlC RmlD mix – RmlC and RmlD coupled enzyme inhibitors, primary screen, biochemical, 384-well, compound mixtures, retest; RmlC/RmlD coupled enzyme inhibition, 384-well mixture HTS; inhibition, % at 5.5 µM; 110,000 compounds, 0.39% hits; AID 1532, 2009; in the data active = inhibition above about 30%, passing the limit was not always enough
RT RNaseH block – HIV-1 RT RNase H inhibitors, primary screen, biochemical, fluorescence. RT-RNase H RNA/DNA duplex cleavage. inhibition, % at 10 µM. 65,000 compounds, 1.9% hits. AID 565, 2006; in the data active = inhibition above about 50%
Starred values were filed as active, the others as inactive; nt = no result shown.

SMILES	RmlC RmlD mix	RT RNaseH block
O=C(NCc1ccco1)c1sc(=S)n2c1[nH]c(=O)c1ccccc12	15.9	58.2*
COc1ccc2[nH]cc(CCN(C)C)c2c1	-11.1	-1.4
COC(=O)C1C(=O)N2CCCSC2=C(C#N)C1c1cccs1 (configuration not stated)	-5.8	-0.3
Cc1cc2nc(C)n(CCCNC(=O)Nc3cccc4ccccc34)c2cc1C	5.2	nt
Cc1onc(-c2c(F)cccc2Cl)c1C(=O)NCCc1ccc(S(N)(=O)=O)cc1	-17.5	54.5*
O=C(Nc1ccccc1Sc1ccccc1)c1ccccc1F	10.4	nt
Cc1ccc(S(=O)(=O)NCCN=C(CN2CCCC2)NS(=O)(=O)c2ccc(C)cc2)cc1	8.7	-10.3
C=CCOC(=O)C1=C[C@H](c2ccc(Br)cc2)C[C@H](OCc2ccc(CO)cc2)O1	-5.6	nt
Cc1ccc(-c2nc3cccnc3o2)cc1NC(=O)COc1ccc(Cl)cc1C	-33.2	53.0*
COCCN1CCn2c(nc3cc(NC(=O)NC4CCCCC4)ccc32)C1	59.4*	-14.5
CCOC(=O)N1CCN(C(=O)Cn2ccc3c(OC)cccc3c2=O)CC1	-5.0	nt
COc1cccc(Cn2cnc3c(NS(=O)(=O)c4cc(Cl)ccc4Cl)c(C)c(C)cc32)c1	-10.6	nt
Cn1c(=O)c(=O)n(C)c2cc(S(=O)(=O)N3CCOCC3)ccc21	0.1	-21.5
COCCNc1cc(C)nc2c3c(C)cc(C)nc3nn12	58.1*	-8.6
CC(=O)n1c2ccccc2c2c1c1ccccc1n2C	-22.0	57.0*
CCOC(=O)C1CCN(C(=O)c2cccnc2Cl)CC1	15.2	nt
COC(=O)Cc1cc(=O)[nH]c(/N=C(/NC(=O)c2ccccc2)Nc2ccccc2C)n1	nt	53.3*
CCOc1ccc(C(=O)N2CCSC2=S)cc1	-12.2	nt
Cc1ccc2oc(-c3ccc(NC(=O)c4ccc5c(c4)OCO5)cc3)nc2c1	-34.9	64.4*
COc1c(N2C[C@@H]3CCCN[C@@H]3C2)c(F)cc2c(=O)c(C(=O)O)cn(C3CC3)c12	7.2	nt
N=c1c(C(=O)NCc2ccc(F)cc2)cc2c(=O)n3ccccc3nc2n1CCCN1CCOCC1	30.7*	-19.0
O=C1CC(N2CCN(c3nc4ccccc4s3)CC2)C(=O)N1c1cccc(F)c1 (configuration not stated)	-0.9	nt
O=C(O)c1ccc2c(c1)-c1nc3ccccc3n1C2=O	121.8*	nt
COc1ccc(N2CCN(Cc3cc(=O)oc4c3ccc3ccccc34)CC2)cc1	nt	54.4*
Cc1cc(C)n2c(SCC(=O)N3CCN(S(=O)(=O)c4ccc(Cl)cc4)CC3)nnc2n1	-19.5	69.6*
SMILES	RmlC RmlD mix	RT RNaseH block
CCC(C)(C)n1nnnc1C(c1cc(OC)ccc1OC)N1CCC(C(N)=O)CC1 (configuration not stated)	3.0	nt
COc1ccccc1N1C(=O)CC(Sc2nccc(C)n2)C1=O (configuration not stated)	-11.0	60.2*
CCCn1c(=O)c(C(=O)NCc2ccncc2)c(O)c2ccccc21	3.5	-29.5
CC(=O)OCc1c(C(F)(F)F)nn(C)c1SCc1ccc(Cl)cc1	-4.2	nt
COc1cc(OC)cc(C(=O)Nc2ccc(-c3nc4ccccc4o3)cc2)c1	-12.5	-2.7
COc1ccc(OCc2nn3c(Cn4cnc5ccccc54)nnc3s2)cc1	12.1	-24.5
O=C(CSCC(=O)NCc1ccco1)NCc1ccco1	-9.2	-11.3
N#Cc1c(-c2ccccc2)cc(-c2ccco2)c(C#N)c1N	nt	46.4
CCOCCn1c(SCCCc2ccccc2)nc2c1c(=O)[nH]c(=O)n2C	4.6	-40.5
O=C(NC1CCCCC1)N1CCCC1	4.7	nt
N#CCC(CNc1ncc(C(F)(F)F)cc1Cl)OC(=O)c1ccc(Cl)cc1Cl (configuration not stated)	7.1	nt
N#CC1=C2SCN(Cc3ccco3)CN2C(=O)CC1c1cccc2ccccc12 (configuration not stated)	7.4	56.5*
CCOC(=O)c1sc(=S)n(-c2cc(F)ccc2F)c1N	-9.4	72.0*
O=C(NCc1nc2ccccc2[nH]1)C1=C[C@H](C2CC2)C[C@H](OCc2ccc(CO)cc2)O1	-5.8	nt
COc1ccccc1CNC(=O)c1nn(-c2ccc(C)cc2)c(=O)c2c1c1ccccc1n2C	-21.1	nt
CCCCNC(=S)NNC(=O)c1nn(C)cc1Cl	-6.3	nt
Cn1c(N2C(=O)CC(Cc3ccccc3)C2=O)nc2ccccc21 (configuration not stated)	6.4	nt
COc1ccccc1N1CCN(C(c2cc3ccc(C)cc3[nH]c2=O)c2nnnn2C2CCCC2)CC1 (configuration not stated)	-12.1	14.8
Cc1cc(C)c2c(n1)nn1c(NCCN3CCOCC3)cc(C)nc21	57.8*	-11.9
O=C(COc1ccc(Cl)cc1)Nc1ccc2oc(-c3ccncc3)nc2c1	11.8	-1.2
COCCCn1c(N)c(C(=O)OC(C)COC)c2nc3ccccc3nc21 (configuration not stated)	46.3*	2.8
COc1cccc(-c2cc(C(=O)Nc3ccccc3SC)no2)c1	-10.9	9.5
O=C(Nc1ccc2c(c1)nc1n2CCN(Cc2ccccc2)C1)NC1CCCCC1	24.0	nt
CCOc1ccccc1Oc1c(C)oc2c(CN3CCN(C)CC3)c(O)ccc2c1=O	19.0	1.1
CCOC(=O)[C@@H]1[C@H]2COc3ccc(Br)cc3[C@@H]2N2C(=O)N(c3ccc(Cl)cc3)C(=O)[C@]12C	-8.7	nt
SMILES	RmlC RmlD mix	RT RNaseH block
CCn1c(N)c(C(=O)NCc2cccnc2)sc1=S	nt	-14.0
N#Cc1nc(-c2cccs2)oc1N1CCOCC1	-7.8	-66.3
COC(=O)CC(=O)CSc1nc2c(cc1C#N)CCC2	77.0*	5.2
CNC(=S)N1C2CCC1CC(NC(=O)NC13CC4CC(CC(C4)C1)C3)C2 (configuration not stated)	3.9	nt
CNc1nc(C)cc(C)c1S(=O)(=O)c1ccc(C)cc1	-13.0	nt
Fc1ccc(-c2nn3c(C4COc5ccccc5O4)nnc3s2)cc1 (configuration not stated)	nt	2.5
Cc1ccc(CS(=O)(=O)CCC(=O)N2CCOCC2)cc1	nt	-14.9
CC(C)OC(=O)CC(=O)CSc1nc2c(cc1C#N)CCC2	97.2*	6.2
COc1ccc(CC(=O)Nc2ccc(-c3cn4ccc(C)cc4n3)cc2)cc1	-5.2	nt
c1ccc(OCc2nnc3sc(-c4cccs4)nn23)cc1	17.6	-20.2
O=C(Nc1nc(-c2ccccc2)cs1)c1ccc(Br)o1	11.5	66.2*
CCOC(=O)N1CCN(c2ncnc3c2cnn3-c2ccc(Cl)cc2)CC1	-11.0	69.3*
O=C(O)c1nn(-c2ccccc2)ccc1=O	4.2	nt
c1ccc2nc3c(nc2c1)c1ccccc1n3CCN1CCOCC1	-1.1	-29.5
CC(=O)Nc1c(Cl)n(C(C)=O)c2ccccc12	29.7	-5.9
COc1ccc(S(=O)(=O)Nc2ccccc2C(F)(F)F)cc1	7.8	-15.8
Cc1cc(-n2c(=O)c(C#N)cc3c(=O)n4ccccc4nc32)no1	54.7*	4.1
O=C1[C@H]2[C@H](C=CC[C@H]2C(=O)N2CCOCC2)CCN1Cc1ccccc1	-12.2	nt
N#CC1=C2SCC(O)(c3ccccc3)N2C(=O)CC1c1ccccc1 (configuration not stated)	-15.2	-12.1
CCOc1ccc2nc(NS(C)(=O)=O)sc2c1	0.8	55.0*
Cc1cc(C)c2[nH]c(=O)c(=O)[nH]c2c1	-4.5	9.7
